Screens as filed in PubChem BioAssay.
Many of the other results were omitted from the sample, so hits are more common in it than they were.
SARS PLpro yeast – SARS-CoV PLP inhibition in yeast; S. cerevisiae expressing SARS-CoV PLpro, growth rescue; Potency, µM (doses to about 32.9 µM), usual class: activators; actives 0.19% (n = 330,000); AID 485353; calls by dose curve; note: nearly all actives have a fitted effect of over 55% in size
AmpC no deterg – inhibitors of E. coli AmpC beta-lactamase without detergent | actives 0.52% (n = 330,000) | P00811 | Potency, µM (series often up to 57.1 µM), most hits filed as inhibitors | AmpC nitrocefin hydrolysis, absorbance 480 nm, 0.0001% Triton; note: nearly all actives have a fitted effect of over 20% in size
Target sequence (P00811 whole entry, looked up): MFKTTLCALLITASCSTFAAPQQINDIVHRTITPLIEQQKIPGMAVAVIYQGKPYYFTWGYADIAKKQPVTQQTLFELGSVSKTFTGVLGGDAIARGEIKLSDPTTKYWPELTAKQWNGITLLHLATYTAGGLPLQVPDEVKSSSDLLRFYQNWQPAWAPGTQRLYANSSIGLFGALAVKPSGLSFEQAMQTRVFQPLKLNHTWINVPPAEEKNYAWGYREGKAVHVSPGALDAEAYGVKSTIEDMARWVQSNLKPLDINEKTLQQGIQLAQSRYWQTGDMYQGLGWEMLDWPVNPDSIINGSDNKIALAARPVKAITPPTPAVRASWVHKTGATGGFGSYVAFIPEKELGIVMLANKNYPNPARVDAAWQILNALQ
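AmpC (5.3 nM in the dispensed reagent) in 20 mM phosphate pH 7.0 with 0.01% (detergent screen) or 0.0001% Triton X-100 was preincubated with compounds for 15 min at room temperature. Nitrocefin was then added from an 800 uM solution, and hydrolysis was followed at 480 nm.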
AMA1 RON2 block – disrupts binding of P. falciparum AMA1 to RON2; AID 720542; Potency, µM (doses to about 58.2 µM), hits mostly inhibitors; actives 0.2% (n = 360,000); AlphaScreen AMA1-biotinylated RON2 peptide binding; note: nearly all actives have a fitted effect of over 45% in size
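AMA1 (3D7) with his tag at 25 nM final met compounds first, then biotinylated RON2 peptide at 25 nM; detection used donor plus acceptor beads, 10 µg/mL apiece, read by AlphaScreen after 30 min at room temperature.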
AmpC detergent – inhibitors of E. coli AmpC beta-lactamase with detergent. P00811. AmpC hydrolysis of nitrocefin, absorbance 480 nm, 0.01% Triton. Potency, µM (doses to about 114 µM), actives largely listed as inhibitors. actives 0.041% (n = 370,000). AID 485294; note: nearly all actives have a fitted effect of over 25% in size
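AmpC (5.3 nM in the dispensed reagent) in 20 mM phosphate pH 7.0 with 0.01% (detergent screen) or 0.0001% Triton X-100 was preincubated with compounds for 15 min at room temperature. Nitrocefin was then added from an 800 uM solution, and hydrolysis was followed at 480 nm.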
Shiga toxin inh – blocks Shiga toxin action in Vero cells; inhibition, % at 38.7 µM; actives 9.2% (n = 290,000); Vero cells, Shiga toxin protein synthesis inhibition reporter; in the data active = inhibition mostly above about 28%, no sharp cut-off; inactive = mostly below about 43%
CHX counter – counter-screen hit for Shiga toxin inhibitors, cycloheximide | actives 12% (n = 300,000) | max response, % | cell reporter, cycloheximide protein synthesis inhibition counterscreen; in the data active = max response mostly above about 13%, no sharp cut-off; inactive = mostly below about 14%; note: read at 38.3 µM for the half of the compounds with a filed dose
Of the large screens only hits and unclear results are named; the others gave an inactive call. Unless noted, calls come from the whole dose curve; as a rule, active = well fitted curve in the direction sought with a large enough effect; inconclusive = small, poorly fitted or top-dose-only effect, or another doubt; inactive = no such curve, though single readings can be large; an effect the other way counts as inactive or inconclusive.

COc1ccc(-n2c(SCC(=O)Nc3cccc4ccccc34)nc(O)cc2=O)cc1	none
COC(=O)c1cc(C(=O)CC(C)C)c[nH]1	none
CCOc1ccc(C(=O)N/N=C/c2cc([N+](=O)[O-])cs2)cc1	none
O=C(CSc1nc2ccccc2[nH]1)Nc1nc(-c2ccc(Br)cc2)cs1	AmpC detergent inconclusive
OCCn1c(CSc2nc3ccccc3n2CCO)nc2ccccc21	AmpC detergent inconclusive
Cc1cccc(N=C2NC(=O)/C(=C/c3cccs3)S2)c1	Shiga toxin inh active, CHX counter 34
O=C1c2ccccc2C(=O)N1CCCc1c[nH]c2ccccc12	CHX counter 17
CCCN1C(=O)c2ccc(C(=O)NC3=NCCS3)cc2C1=O	CHX counter 15
COc1ccc(C2=Nc3ccccc3N(C(=O)c3ccc(C(F)(F)F)cc3)C2C(=O)Nc2c(C)cccc2C)cc1 (centres undefined)	none (no result: SARS PLpro yeast, AmpC no deterg, AmpC detergent, Shiga toxin inh, CHX counter)
COC(=O)[C@H](Cc1ccccc1)NC(=O)c1ccc2ccccc2n1	Shiga toxin inh 41
FC(F)(F)c1ccc(/C=N/N2CCN(Cc3ccccc3)CC2)cc1	AMA1 RON2 block 20µM, AmpC detergent inconclusive
O=S(=O)(Nc1cc(Sc2cccc3cccnc23)c(O)c2ccccc12)c1ccccc1	Shiga toxin inh 52.9 (no result: AMA1 RON2 block)
CCOC(=O)c1ccc(N2CN(CC)CNC2=S)cc1	SARS PLpro yeast 10µM
CC(=O)Nc1ccc(C(=O)OCC(=O)c2ccc(F)cc2)cc1	Shiga toxin inh 34, CHX counter 25
Cc1cc(C2=NNC(=Nc3ccccc3)SC2)c(C)n1C	Shiga toxin inh 68.7, CHX counter 34.8
FC(F)(F)c1nnc(Nc2ccc(Cl)cc2)s1	none
COc1ccc(-c2noc(-c3ccc(NCc4ccco4)c([N+](=O)[O-])c3)n2)cc1	none (no result: SARS PLpro yeast, AmpC no deterg, AMA1 RON2 block, Shiga toxin inh, CHX counter)
CCN=c1scc(C)n1/N=C/c1cc(Br)c(O)c(OC)c1	CHX counter 14
COc1ccc(C(=O)Nc2ccnn2C2CCN(Cc3cn(C)nc3C)CC2)cc1	none
CCOc1ccc(NC(=O)c2ccc(NC(=O)COC(=O)Cc3ccccc3)cc2)cc1	Shiga toxin inh 49.6, CHX counter 40.0
CC1CCC(NC(=O)c2ccc3snnc3c2)CC1 (centres undefined)	Shiga toxin inh 50, CHX counter 41
COc1ccccc1C(=O)Nc1ccc2c3c(cccc13)CC2	Shiga toxin inh 87, CHX counter 38
CCOC(=O)c1cnc2c(ccc3ccccc32)c1NCCO	Shiga toxin inh 38.4
CC(=O)Cn1ncc(N2CCCCC2)c(Cl)c1=O	CHX counter 21
CCC(C)NC(=O)CSc1nc2cc3c(cc2c(=O)n1Cc1ccc(C(=O)NCCc2ccc(OC)c(OC)c2)cc1)OCO3 (centres undefined)	none (no result: SARS PLpro yeast, AmpC no deterg, AMA1 RON2 block)
O=C(NCC1CCCO1)c1ccccc1-c1nc(-c2ccc(Cl)cc2)no1 (centres undefined)	CHX counter 12
NC(=O)c1ccc(NCCc2ccccc2)c([N+](=O)[O-])c1	CHX counter 15.5
COc1cc(C(=O)Nc2ccc(Cl)c(-c3nc4ncccc4o3)c2)cc(OC)c1OC	none (no result: SARS PLpro yeast, AmpC no deterg, AMA1 RON2 block, Shiga toxin inh, CHX counter)
COc1ccc(C(=O)Nc2nc(C)c(C)s2)cc1OC	AmpC detergent inconclusive, Shiga toxin inh 96, CHX counter 55
Cc1cc(/C=C(\C#N)C(=O)Nc2ccccc2)c(C)n1-c1ccc(F)cc1	none (no result: SARS PLpro yeast, AmpC no deterg, AMA1 RON2 block, Shiga toxin inh, CHX counter)
CCOc1ccc(NC(=O)c2ccc(OC)cc2)cc1	Shiga toxin inh 61.0, CHX counter 43.2
Nc1nonc1-n1nnc(C(=O)N/N=C/c2cccc(Cl)c2)c1-c1ccc2c(c1)OCO2	none
CCSc1nc2ccccc2n1C(=O)/C=C/c1ccc(OC)c(OC)c1	CHX counter 13
Cc1cccc(S(=O)(=O)NC(=O)C2(C)CCN2C(=O)Cc2cc(F)ccc2F)c1 (centres undefined)	AMA1 RON2 block 40µM (no result: SARS PLpro yeast, AmpC no deterg, AmpC detergent, Shiga toxin inh, CHX counter)
Nc1nc(Cl)nc2ccc(Br)cc12	AmpC detergent inconclusive, Shiga toxin inh 53, CHX counter 67
COc1ccc(/C=N/n2cnn(Cc3ccccc3Cl)c2=S)cc1	CHX counter 36
COc1ccc(-c2nc(CSCC(=O)NCC3CCCO3)c(C)o2)cc1OC (centres undefined)	none
O=C(CCc1ccccc1)Nc1ccc(N2CCCCC2)cc1	Shiga toxin inh 93, CHX counter 33
Cn1c(-c2ccccc2)cnc1SCc1nc2ccccc2c(=O)[nH]1	Shiga toxin inh 114, CHX counter 27
O=C(CN1CCCCC1)Nc1ccc(N2CCCCCC2)cc1	AMA1 RON2 block inconclusive, CHX counter 17
Cc1cccc(NC(=O)c2ccccc2O)c1C	Shiga toxin inh 49, CHX counter 34
O=C(OCC#CCSc1nnc(-c2ccc(Br)cc2)o1)c1cccs1	SARS PLpro yeast inconclusive
COc1ccc(-c2noc(CCC(=O)NC3CCCC3)n2)cc1	none
CN(C(=O)COC(=O)COc1ccc(Cl)cc1)C1CCCCC1	AmpC detergent inconclusive
C=CCOn1c(=O)c(-c2cc3ccccc3o2)[n+]([O-])c2ccccc21	Shiga toxin inh 120, CHX counter 38
Clc1ccc(OCCSCc2nc3ccccc3[nH]2)cc1	none
Cc1ccc(C(=O)/C=C/Nc2ccc(S(=O)(=O)Nc3cc(C)nc(C)n3)cc2)cc1	CHX counter 29
O=C(O)C1=C[C@@H](c2ccc3c(c2)OCO3)C[C@@H](OCc2ccc(CO)cc2)O1	none
Cc1cc(C)c2cc(C#N)c(N3CCCN(C(=S)NCCCN(C)C)CC3)nc2c1	none
CCOc1ccc(-c2nnn(CC(=O)c3ccc4c(c3)OCCO4)n2)cc1	AmpC detergent inconclusive
Cn1c(CN2CCCCC2)nc2cc(NC(=O)c3cccc(Br)c3)ccc21	none
Cc1cc(OCC(F)(F)C(F)(F)C(F)(F)C(F)F)nc(N)n1	Shiga toxin inh 78, CHX counter 46
COc1ccc(N2CC(C(=O)NNC(=O)c3ccc(Br)cc3)CC2=O)c(OC)c1 (centres undefined)	none (no result: SARS PLpro yeast, Shiga toxin inh, CHX counter)
Cc1ccc(S(=O)(=O)N(C)c2ccc(OCC(=O)Nc3nc4ccccc4s3)cc2)cc1	none
O=C(Nc1ccc(-c2nc3cccnc3s2)cc1)c1ccc(Cl)nc1	Shiga toxin inh 68, CHX counter 34
N#C/C(=C(/O)c1ccc(F)cc1)c1nc2ccccc2s1	CHX counter 20
COCCC(=O)N1CCC(C(=O)Nc2ccc(Oc3ccccc3)nc2)CC1	Shiga toxin inh 66, CHX counter 63
CCOc1ccccc1CNC(=O)c1oc2ccc3c(c2c1C)C(=O)CC(C)(C)O3	none (no result: SARS PLpro yeast, AmpC no deterg, AMA1 RON2 block, Shiga toxin inh, CHX counter)
O=C1CN(C(=O)c2cc(Br)c(Br)s2)c2ccccc2N1	none
Cc1cccc(NC(=O)NCC(c2ccc(F)cc2)N2CCN(C)CC2)c1 (centres undefined)	CHX counter 19.4
CCOc1ccc(NC(=O)c2nc(S(=O)(=O)Cc3ccccc3F)ncc2Cl)cc1	none (no result: SARS PLpro yeast, AmpC no deterg, AMA1 RON2 block)
